The term AC50 denotes the midpoint of the concentration-response curve, whichever way the signal moves.

Screen size: about 16,000 compounds; about 5,100 (32%) were called active. Roughly 25% stayed inconclusive and do not appear here. The call rests on the fitted dose curve; in most records, active means well fitted curve in the direction sought with a large enough effect; inconclusive means small, poorly fitted or top-dose-only effect, or effect the other way; inactive means no such curve, though single readings can be large or run the other way. The list shows a part of the results.
On the % scale 0 is the no-effect control and ±100 the full control effect.

For this experiment, the target named is Cytochrome P450 3A4 (Homo sapiens) (UniProt P08684). Description: Cytochrome panel assay with activity outcomes. Particulars: recombinant CYP, pro-luciferin dealkylation, luminescence, p450-cyp3a4; series mostly up to 57.1 µM.
Cytochrome P450 3A4 (Homo sapiens), sequence (P08684 whole entry, looked up): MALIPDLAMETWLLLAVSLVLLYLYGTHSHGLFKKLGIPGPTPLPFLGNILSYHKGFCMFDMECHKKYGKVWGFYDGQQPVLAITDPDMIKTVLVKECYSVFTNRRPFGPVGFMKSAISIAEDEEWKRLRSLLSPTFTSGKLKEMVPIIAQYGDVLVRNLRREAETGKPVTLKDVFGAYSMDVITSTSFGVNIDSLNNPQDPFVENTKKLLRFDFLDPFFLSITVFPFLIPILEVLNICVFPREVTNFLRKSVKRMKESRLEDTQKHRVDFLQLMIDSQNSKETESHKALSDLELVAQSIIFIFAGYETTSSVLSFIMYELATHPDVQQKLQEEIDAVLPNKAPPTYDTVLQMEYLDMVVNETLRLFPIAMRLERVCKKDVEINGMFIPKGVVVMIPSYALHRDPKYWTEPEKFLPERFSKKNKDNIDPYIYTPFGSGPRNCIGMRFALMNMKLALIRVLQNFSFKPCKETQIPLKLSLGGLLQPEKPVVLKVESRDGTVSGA
Turning to `Cc1cc(=O)oc(C)c1C(=O)Nc1ccc(Cl)cn1`, the activity, negative = inhibition is -3.08% [at 2.29 µM] (inactive).
Consider `CS(=O)(=O)Nc1cccc(-c2ccc3ncnc(N4CCNCC4)c3c2)c1`, for which the AC50 is 15.8 µM (active).
On to `Cc1ccnc2nc(C(=O)OCC(=O)Nc3ccc4c(c3)OC(F)(F)O4)nn12`, for which the AC50 result is “inactive”.
Same read-out and setting: for `O=C(Nc1ccc(F)cc1)c1cc(S(=O)(=O)N2CCCCC2)cs1` the value was 14.1 µM (active); for `CCNC(=O)COC(=O)c1cc(=O)[nH]c2ccccc12`, “inactive”.
For `COc1ccccc1CNc1ncncc1-c1cccc(NS(C)(=O)=O)c1`, the AC50 is 0.251 µM (active).
Same read-out and setting: for `CN(C)C(=O)c1ccc(-c2ccc3ncnc(NCc4ccccc4)c3c2)cc1` the value was 15.8 µM (active); for `COC(=O)c1ccccc1OCC(=O)N1CCN(c2ccc(Cl)cc2)CC1`, 15.8 µM (active).
For `CCCN=C(N)NCCC[C@H](N)C(=O)O`, the AC50 result was “inactive”.
With `COc1cc2nc3c(c([Si](C)(C)C(C)(C)C)c2cc1OC)Cn1c-3cccc1=O`, the AC50 was 3.98 µM (active).
The same measure, in the same setting: then `COc1ccc(-c2n[nH]c(C)c2-c2ccc(Cl)cc2)c(O)c1`, with 14.1 µM (active).
With `COc1cc(/C=C2/C(=N)N3C=CSC3=NC2=O)ccc1OCCCOc1ccccc1C`, the AC50 is 15.8 µM (active).
Take `OCCCNc1ncnc2[nH]ncc12`: the activity, negative = inhibition was -20.7% [at 11.4 µM] (inactive).
In the case of `Cc1ccc(/C=N/NC(=O)CSc2nc3nc(C)cc(C)n3n2)cc1`, the half-maximal activity concentration (AC50) was 15.8 µM (active).
For the molecule `COc1ccccc1-c1cc(Nc2ccn[nH]2)ncn1`, the AC50 was 3.98 µM (active).
With `Fc1cccc(F)c1C(Nc1nncs1)Nc1nncs1`, the activity, negative = inhibition is -16.1% [at 11.4 µM] (inactive).
Regarding `Cc1cccc(-n2c(Cn3nc(C)c([N+](=O)[O-])c3C)n[nH]c2=S)c1`, the activity, negative = inhibition was -17% [at 2.29 µM] (inactive).
Turning to `O=C(O)c1ccccc1N[C@H](c1ccccc1)c1ccc2cccnc2c1O`, the activity, negative = inhibition was -13.5% [at 11.4 µM] (inactive).
Take `O=C(O)C/C(=C\c1ccco1)C(=O)O`: the activity, negative = inhibition was -18.3% [at 11.4 µM] (inactive).
Turning to `O=C(CCN1C(=O)/C(=C/c2cccc(Br)c2)SC1=S)NNC(=O)c1cccnc1`, the AC50 was 3.16 µM (active).
On the same count and under the same terms, then `CC(C)NC[C@H](O)c1cc(O)cc(O)c1`, with “inactive”.
On to `C[N+](C)(C)CCN(Cc1ccc(Cl)cc1)c1ccccn1`, for which the AC50 result was “inactive”.
The same measure, in the same setting: then `CCO[C@H](c1cc(OC)cc([N+](=O)[O-])c1OC)[C@H](C)/C=C\CC(=O)OC`, with 3.98 µM (active); and `O=c1c(-c2ccccc2)nc2cncnc2n1C1CC1`, with “inactive”.
In the case of `COc1cc2c(CCNC(C)=O)c[nH]c2cc1Cl`, the AC50 was 15.8 µM (active).
With `C[C@@H](CNC(N)=O)NC(N)=O`, the activity, negative = inhibition is -2.29% [at 11.4 µM] (inactive).
Turning to `Cc1cc(CNC(=O)[C@H]2C[C@@H]2[C@H](NP(=O)(c2ccccc2)c2ccccc2)c2ccccc2)nn1C`, the AC50 was 2.51 µM (active).
Same read-out and setting: for `Cc1noc(C)c1-c1ccc2ncnc(N3CCN(C)CC3)c2c1` the value was 25.1 µM (active).
As to `c1ccc(Nc2ncnc3ccc(-c4ccoc4)cc23)cc1`, the AC50 was 15.8 µM (active).
For the molecule `CC(C)[C@](N)(C(=O)O)c1ccccc1`, the activity, negative = inhibition was -13.2% [at 11.4 µM] (inactive).
In the case of `CCOC(=O)Nc1ccc(C)cc1NC(=O)OCC`, the activity, negative = inhibition is 4.11% [at 2.29 µM] (inactive).
Consider `CN1CCN(C(=O)c2ccc(-n3cccc3)cc2)CC1`, for which the AC50 result is “inactive”.
Turning to `Nc1nc(=S)[nH]c2c1C1(CCCC1)Cc1ccccc1-2`, the half-maximal activity concentration (AC50) is 20 µM (active).
Take `CCCN1CC=C2C(C#N)=C(N)C(C#N)(C#N)C(c3cc(OC)ccc3OC)C2C1` (stereo not drawn): the AC50 is 2 µM (active).
On to `COCC(=O)N(C)c1nnc(-c2ccc([N+](=O)[O-])cc2)s1`, for which the activity, negative = inhibition was -5.26% [at 2.29 µM] (inactive).
As to `COc1ccc2cc(CCNC(=O)C3CC3)c(=O)[nH]c2c1`, the AC50 result is “inactive”.
With `CC(=O)Nc1ccc(N2C(=O)CC(c3ccccc3)CC2=O)cc1`, the activity, negative = inhibition was 1.08% [at 2.29 µM] (inactive).
With `NS(=O)(=O)c1ccc(NCc2nc3ccccc3[nH]2)cc1`, the activity, negative = inhibition is -19.2% [at 11.4 µM] (inactive).
On to `COc1ccc(OC)c(NC(=O)C(CC(=O)O)NCc2ccco2)c1` (stereo not drawn), for which the AC50 result was “inactive”.
Still for that read-out and setting: then `O=C1c2ccccc2NC(c2ccc(Cl)cc2Cl)N1O` (stereo not drawn), with “inactive”; and `c1cncc(-c2nnc3n2C2(CCCCC2)Cc2ccccc2-3)c1`, with 1 µM (active).
The same measure, in the same setting: for `NC(=O)c1nn(-c2ccccc2)c(=O)cc1O` the value was “inactive”.
For the molecule `CCOc1ccc(-c2nn(-c3ccccc3)cc2/C=C2\SC(N)=NC2=O)cc1C`, the AC50 entry was “inactive”.
The same measure, in the same setting: for `CCc1nc(SCC(=O)N2CCCc3ccccc32)c2oc3ccccc3c2n1` the value was 15.8 µM (active).
Still for that read-out and setting: then `COc1ccc(C(=O)Nc2ccc(OCC(F)(F)C(F)F)c(C(F)(F)F)c2)cc1OC`, with “inactive”; and `COc1cc(NC(=S)NC(=O)c2c(OC)cccc2OC)ccc1NC(=O)c1cccs1`, with 3.16 µM (active); and `COc1cccc(N2C(=O)C(CC(=O)Nc3ccccc3)N(C3CCCCC3)C2=O)c1` (stereo not drawn), with 5.01 µM (active).
In the case of `COc1ccc(CC(NC(C)=O)C(=O)NC2CCN(C(=O)Nc3ccc(Cl)cc3)CC2)cc1OC` (stereo not drawn), the activity, negative = inhibition is -6.41% [at 2.29 µM] (inactive).
Still for that read-out and setting: for `O=C(O)[C@@H](O)Cc1ccccn1` the value was 15.2% [at 11.4 µM] (inactive).
`CC1(C)CC2(CC(c3cccs3)c3cc(Cl)c(O)cc3O2)NC(=S)N1` (stereo not drawn): the activity, negative = inhibition is -22.1% [at 2.29 µM] (inactive).
On to `CCn1c(=O)cc(SCC(=O)N2CCN(C(=O)c3ccco3)CC2)c2ccccc21`, for which the AC50 was 7.08 µM (active).
`Cc1ccccc1-c1cncnc1N1CCN(C)CC1`: the AC50 was 1.58 µM (active).
Take `CNS(=O)(=O)c1ccccc1C(=N)c1ccccc1`: the activity, negative = inhibition is -6.85% [at 11.4 µM] (inactive).
For `Cc1ccc2cc3cc(C(=O)N4CCCCC4C)oc3nc2c1` (stereo not drawn), the AC50 is 12.6 µM (active).
For the molecule `CCn1c2ccc(Cl)cc2c2nc3ccccc3nc21`, the AC50 is 15.8 µM (active).
Still for that read-out and setting: for `COc1ccc(-c2coc3cc4oc(=O)cc(C)c4cc23)cc1F` the value was “inactive”.
For the molecule `CCN(CC)CCC(=O)Nc1ccc2c(c1)N(C(=O)CN(CC)CC)c1ccccc1CC2`, the activity, negative = inhibition is 3.63% [at 2.29 µM] (inactive).
For `CC(C)N(C(=O)CSc1nc2ccccc2n1-c1ccccc1)C(C)C`, the AC50 was 7.94 µM (active).
On to `COCC(=O)N1CCC2(CC1)CCN(c1ncccn1)CC2`, for which the AC50 entry is “inactive”.
Same read-out and setting: for `O=C1Nc2ccc(F)cc2C12Nc1ccccc1-c1nnc(SCc3ccccc3F)nc1O2` (stereo not drawn) the value was 15.8 µM (active); for `CC(C)CNS(=O)(=O)c1cc(C(=O)N2CC(C)OC(C)C2)c(Cl)cc1Cl` (stereo not drawn), 3.16 µM (active).
`CCOc1cccc(/C(O)=C2/C(=O)C(=O)N(Cc3cccnc3)C2c2ccco2)c1` (stereo not drawn): the concentration at half-maximal activity (AC50) is 12.6 µM (active).
Consider `Fc1ccc(-c2cnc(-c3cccs3)o2)cc1`, for which the AC50 result was “inactive”.
Same read-out and setting: then `CC(=O)N1CCN(c2nc(C)nc3sc4c(c23)CCC(C)C4)CC1` (stereo not drawn), with “inactive”; and `C/C(=N\NC(=S)Nc1cccc(C)c1)c1ccccc1`, with 8.91 µM (active).
Still for that read-out and setting: then `CN1CCc2ccccc2[C@@H]1Cc1ccccc1NC(=O)c1sc2ccccc2c1Cl`, with 1.58 µM (active).
Turning to `O=c1c[n+](CCCC[n+]2cc(=O)o[nH]2)[nH]o1`, the activity, negative = inhibition is -11.2% [at 11.4 µM] (inactive).
As to `COc1ccc(OC(=O)c2ccncc2)cc1`, the AC50 result was “inactive”.
The same measure, in the same setting: for `Cc1ccc(-n2c(C)nnc2SCC(=O)N2CCc3ccccc3C2)cc1C` the value was 8.91 µM (active).
The same measure, in the same setting: then `Cn1c([N+](=O)[O-])cnc1COC(N)=O`, with “inactive”.
Turning to `COc1nc(Cl)nc(Cl)c1Cl` (tested in a mixture with another compound), the activity, negative = inhibition is 3.03% [at 11.4 µM] (inactive).
For `CCCSc1nc(C)cc(C)c1S(=O)(=O)c1ccccc1C`, the AC50 result was “inactive”.
On the same count and under the same terms, for `CC1CCCC(NC(=O)c2n[nH]c(=O)c3ccccc23)C1C` (stereo not drawn) the value was 12.6 µM (active); for `CN1CCCCC1=NCCCn1cnc2c1c(=O)n(C)c(=O)n2C`, “inactive”.
On the same count and under the same terms, then `CCOC(=O)N1CCN(C(=O)c2ccc(OC)c(OC)c2)CC1`, with “inactive”.
Consider `O=C(Cc1csc(Nc2nc(=S)[nH]c3ccccc23)n1)NCc1cccc(Cl)c1`, for which the AC50 was 1.78 µM (active).
With `Nc1nc(NCc2ccccc2)nc(Nc2cccc(F)c2)c1[N+](=O)[O-]`, the AC50 entry was “inactive”.
On the same count and under the same terms, for `N#C/C(=C/c1cccc(C(F)(F)F)c1)c1nc(CCN2C(=O)c3ccccc3C2=O)cs1` the value was 5.01 µM (active).
For `c1csc(CNc2nc(-c3ccc4c(c3)OCO4)nc3ccccc23)c1`, the AC50 was 1 µM (active).
On to `O=C(NC1CCCCC1)C(Cc1ccccc1)N1C(=O)C2C3CCC(C3)C2C1=O` (stereo not drawn), for which the AC50 is 8.91 µM (active).
As to `CCSc1nnc(NC(=O)Cc2ccc(OC)c(OC)c2)s1`, the activity, negative = inhibition was -2.65% [at 2.29 µM] (inactive).
As for `NS(=O)(=O)c1cc2c(cc1Cl)N[C@@H](C(Cl)Cl)NS2(=O)=O`, the activity, negative = inhibition was -10% [at 25.6 µM] (inactive).
`COCCn1c(=O)c(-c2cccs2)nc2cnc(N3CCNCC3)nc21`: the half-maximal activity concentration (AC50) was 15.8 µM (active).
Same read-out and setting: for `Cc1cc(C)c(S(=O)(=O)NCC2CCC(C(=O)NCc3ccc4c(c3)OCO4)CC2)c(C)c1` (stereo not drawn) the value was 0.891 µM (active).
Same read-out and setting: for `O=c1cnc2cnc(N3CCOCC3)nc2n1C1CC1` the value was “inactive”; for `CCCc1nc(SCC(=O)NNC(=O)C2CCCCC2)c2ccccc2n1`, 3.55 µM (active); for `CC(C)NC[C@@H](O)COc1ccc(CCOCC2CC2)cc1`, “inactive”.
Same read-out and setting: then `CCn1c(CCNC(=O)c2ccc(Cl)cc2Cl)n[nH]c1=S`, with 14.1 µM (active); and `CCn1cc(C(=O)O)c(=O)c2cc3c(cc21)OCO3`, with “inactive”; and `CC(C)(Oc1ccc(Cl)cc1)C(=O)Nc1ccncc1`, with 0.794 µM (active).
Regarding `CN[C@@H]1[C@H](O[C@H]2[C@@H](O[C@@H]3[C@@H](O)[C@@H](O)[C@@H](N=C(N)N)[C@@H](O)[C@@H]3N=C(N)N)O[C@@H](C)[C@]2(O)CO)O[C@H](CO)[C@@H](O)[C@@H]1O`, the AC50 result was “inactive”.
On the same count and under the same terms, for `COc1ccc(CNc2ncncc2-c2ccc(C(=O)N(C)C)cc2)c(OC)c1` the value was 0.501 µM (active).
For the molecule `c1ccc2nc(C3=NCCN3)cnc2c1`, the AC50 result is “inactive”.

Values taken from PubChem BioAssay AID1851 (National Center for Advancing Translational Sciences (NCATS), 2009).
